The term cell viability denotes a read-out of living cells in per cent, often relative to untreated cells.

In the supplement of paper PMC10981050 one finds cell viability data, which are given here for ten compounds.

Holding throughout (assay): cell viability relative to vehicle control; higher = less cytotoxic
Settings in all cases: 10 µM

For one experiment, the system named is K562. The essentials:
(§1)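 Screening covered the Selleck bioactive, kinase and epigenetic probe libraries, less identity-inconsistent compounds, on CRISPR-edited mutant clones and isogenic wild-type clones of four leukaemia lines. Cells, at 2000 per well in 50 µL medium, received a single 10 µM acoustically dispensed dose. After 48 h the supernatant was removed and CellTiter-Glo luminescence was read. Viability was analysed in Genedata Screener as percent of the on-plate vehicle control.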

The test system of another experiment is MARIMO. Put shortly: as §1
Another experiment deals with MOLM14. Put shortly: as §1
Another experiment concerns OCI-AML2. The essentials:
as §1

Structures are written as SMILES. “And” between values parts separate entries of the source, which are not always exact repeats. Equal values may be shown once.

For `O=C1O[C@H]([C@@H](O)CO)C(O)=C1O` [Vitamin C (Ascorbic acid)], the cell viability was 89.8% and 88.3% with K562 (SRSF2 genotype: SRSF2 P95H/wt); 85.8% in the experiment on K562 (SRSF2 genotype: SRSF2 wt/wt); 100% in the experiment on MARIMO (SRSF2 genotype: SRSF2 P95H/wt); 92.8% with MARIMO (SRSF2 genotype: SRSF2 wt/wt); 90.8% in the experiment with MOLM14 (SRSF2 genotype: SRSF2 P95H/wt); 95.1% in the experiment on MOLM14 (SRSF2 genotype: SRSF2 wt/wt). The cell viability in the experiment on OCI-AML2 (SRSF2 genotype: P95H/wt) stood at 91%; in the experiment on OCI-AML2 (SRSF2 genotype: wt/wt), 93%.
On to `COc1ccc(-c2coc3cc(O[C@@H]4O[C@H](CO)[C@@H](O)[C@H](O)[C@H]4O)ccc3c2=O)cc1O` [Calycosin-7-O-beta-D-glucoside], for which the cell viability was 95% and 99% in the experiment on K562 (SRSF2 genotype: SRSF2 P95H/wt); 98.5% with K562 (SRSF2 genotype: SRSF2 wt/wt); 93% in the experiment with MARIMO (SRSF2 genotype: SRSF2 P95H/wt); 105% in the experiment on MARIMO (SRSF2 genotype: SRSF2 wt/wt); 112% in the experiment with MOLM14 (SRSF2 genotype: SRSF2 P95H/wt); 110% in the experiment on MOLM14 (SRSF2 genotype: SRSF2 wt/wt). Also, the cell viability in the experiment with OCI-AML2 (SRSF2 genotype: P95H/wt) came out at 97.1%; with OCI-AML2 (SRSF2 genotype: wt/wt) it was 106%.
With `COc1ccc2cc1Oc1ccc(cc1)C[C@H]1c3c(cc4c(c3Oc3cc5c(cc3OC)CCN(C)[C@@H]5C2)OCO4)CCN1C` [Cepharanthine], the cell viability in the experiment on K562 (SRSF2 genotype: SRSF2 P95H/wt) was 5.44% and 5.78%; in the experiment on K562 (SRSF2 genotype: SRSF2 wt/wt) it was 3.74%; in the experiment on MARIMO (SRSF2 genotype: SRSF2 P95H/wt) it was 57.9%; in the experiment with MARIMO (SRSF2 genotype: SRSF2 wt/wt) it was 50.3%; in the experiment with MOLM14 (SRSF2 genotype: SRSF2 P95H/wt), 25.4%; in the experiment with MOLM14 (SRSF2 genotype: SRSF2 wt/wt), 26.7%. Besides, the cell viability was determined as 0.56% in the experiment with OCI-AML2 (SRSF2 genotype: P95H/wt) and 8.53% with OCI-AML2 (SRSF2 genotype: wt/wt).
For the compound `Cc1nc2ccc(-n3ncc(C(=O)c4cc5ccccc5[nH]4)c3N)cc2[nH]1`, the cell viability in the experiment with K562 (SRSF2 genotype: SRSF2 P95H/wt) was 73.6% and 86.9%; with K562 (SRSF2 genotype: SRSF2 wt/wt) it was 76.5%; with MARIMO (SRSF2 genotype: SRSF2 P95H/wt) it was 90.6%; in the experiment on MARIMO (SRSF2 genotype: SRSF2 wt/wt) it was 103%; with MOLM14 (SRSF2 genotype: SRSF2 P95H/wt) it was 41.2%; in the experiment with MOLM14 (SRSF2 genotype: SRSF2 wt/wt), 47.5%. Further, the cell viability in the experiment with OCI-AML2 (SRSF2 genotype: P95H/wt) was found to be 42.6%; in the experiment on OCI-AML2 (SRSF2 genotype: wt/wt) it was 43.7%.
With `CC(C)=CCc1cc2c(cc1O)oc(=O)c1c3ccc(O)cc3oc21` [Psoralidin], the cell viability in the experiment on K562 (SRSF2 genotype: SRSF2 P95H/wt) is 98.2% and 95.7%; with K562 (SRSF2 genotype: SRSF2 wt/wt) it was 95.2%; in the experiment with MARIMO (SRSF2 genotype: SRSF2 P95H/wt) it was 98%; with MARIMO (SRSF2 genotype: SRSF2 wt/wt), 106%; in the experiment with MOLM14 (SRSF2 genotype: SRSF2 P95H/wt), 115%; with MOLM14 (SRSF2 genotype: SRSF2 wt/wt), 107%. In addition, the cell viability in the experiment with OCI-AML2 (SRSF2 genotype: P95H/wt) worked out at 98%; with OCI-AML2 (SRSF2 genotype: wt/wt), 98.9%.
Take `CCCCC[C@H](O)CC(=O)CCc1ccc(O)c(OC)c1` [6-Gingerol]: the cell viability with K562 (SRSF2 genotype: SRSF2 P95H/wt) is 87.8% and 85.7%; in the experiment with K562 (SRSF2 genotype: SRSF2 wt/wt), 82.9%; in the experiment with MARIMO (SRSF2 genotype: SRSF2 P95H/wt) it was 86.8%; in the experiment with MARIMO (SRSF2 genotype: SRSF2 wt/wt), 98.7%; in the experiment on MOLM14 (SRSF2 genotype: SRSF2 P95H/wt), 90.6%; with MOLM14 (SRSF2 genotype: SRSF2 wt/wt) it was 95.5%. Also, the cell viability was 90.9% in the experiment on OCI-AML2 (SRSF2 genotype: P95H/wt) and 81.8% in the experiment on OCI-AML2 (SRSF2 genotype: wt/wt).
As for `NC(=O)c1cccc2cn(-c3ccc(C4CCCNC4)cc3)nc12` (stereo not given) [MK-4827(Niraparib)], the cell viability in the experiment on K562 (SRSF2 genotype: SRSF2 P95H/wt) is 102% and 104%; in the experiment with K562 (SRSF2 genotype: SRSF2 wt/wt), 86.9%; with MARIMO (SRSF2 genotype: SRSF2 P95H/wt) it was 40.9%; in the experiment with MARIMO (SRSF2 genotype: SRSF2 wt/wt), 57.4%; in the experiment with MOLM14 (SRSF2 genotype: SRSF2 P95H/wt), 25.2%; in the experiment with MOLM14 (SRSF2 genotype: SRSF2 wt/wt), 8.96%. In addition, the figures for the cell viability in the experiment with OCI-AML2 (SRSF2 genotype: P95H/wt) and with OCI-AML2 (SRSF2 genotype: wt/wt) were 45.3% and 51.5%, respectively.
On to `CC(C(=O)O)c1ccc2c(c1)CC(=O)c1ccccc1S2` (stereo not given) [Zaltoprofen], for which the cell viability in the experiment with K562 (SRSF2 genotype: SRSF2 P95H/wt) was 102% and 98.4%; in the experiment on K562 (SRSF2 genotype: SRSF2 wt/wt), 97.7%; in the experiment with MARIMO (SRSF2 genotype: SRSF2 P95H/wt) it was 96.8%; in the experiment with MARIMO (SRSF2 genotype: SRSF2 wt/wt), 103%; with MOLM14 (SRSF2 genotype: SRSF2 P95H/wt) it was 99.1%; in the experiment with MOLM14 (SRSF2 genotype: SRSF2 wt/wt) it was 98.8%. Besides, the cell viability with OCI-AML2 (SRSF2 genotype: P95H/wt) turned out to be 94.4%; in the experiment with OCI-AML2 (SRSF2 genotype: wt/wt) it was 104%.
Consider `Cc1c(C)c(NCC(=O)N(C)C2CCN(Cc3ccc(C(N)=O)cc3)CC2)c(C)c(C)c1N`, for which the cell viability in the experiment on K562 (SRSF2 genotype: SRSF2 P95H/wt) is 103% and 95.7%; in the experiment with K562 (SRSF2 genotype: SRSF2 wt/wt), 100%; in the experiment with MARIMO (SRSF2 genotype: SRSF2 P95H/wt), 99.4%; with MARIMO (SRSF2 genotype: SRSF2 wt/wt), 102%; in the experiment with MOLM14 (SRSF2 genotype: SRSF2 P95H/wt), 87.1%; in the experiment with MOLM14 (SRSF2 genotype: SRSF2 wt/wt), 96.8%. Moreover, the results for the cell viability in the experiment with OCI-AML2 (SRSF2 genotype: P95H/wt) and with OCI-AML2 (SRSF2 genotype: wt/wt) were 98.7% and 103%, respectively.
For the compound `C[C@@H]1CC(=O)Nc2cccc(-c3ccc4c(c3)c(-c3cnn(C)c3)nn4C)c2N1`, the cell viability was 80.2% and 77.7% in the experiment with K562 (SRSF2 genotype: SRSF2 P95H/wt); 81.6% in the experiment with K562 (SRSF2 genotype: SRSF2 wt/wt); 55.1% with MARIMO (SRSF2 genotype: SRSF2 P95H/wt); 49.1% in the experiment with MARIMO (SRSF2 genotype: SRSF2 wt/wt); 32.5% in the experiment with MOLM14 (SRSF2 genotype: SRSF2 P95H/wt); 35.8% with MOLM14 (SRSF2 genotype: SRSF2 wt/wt). The cell viability in the experiment on OCI-AML2 (SRSF2 genotype: P95H/wt) was determined as 32.6%; with OCI-AML2 (SRSF2 genotype: wt/wt), 47.2%.
